{"source": "PubChem BioAssay (EPA / NIEHS)", "note": "The source made the active and inactive calls. The calls were made as follows: active = hit-call score of the fitted dose curve at least 0.9, where 1 is the maximum; inactive = score below 0.9."}
{"molecular_target": "Transcription factor Sp1 (Homo sapiens) (UniProt P08047)", "sequence (P08047 whole entry, looked up)": "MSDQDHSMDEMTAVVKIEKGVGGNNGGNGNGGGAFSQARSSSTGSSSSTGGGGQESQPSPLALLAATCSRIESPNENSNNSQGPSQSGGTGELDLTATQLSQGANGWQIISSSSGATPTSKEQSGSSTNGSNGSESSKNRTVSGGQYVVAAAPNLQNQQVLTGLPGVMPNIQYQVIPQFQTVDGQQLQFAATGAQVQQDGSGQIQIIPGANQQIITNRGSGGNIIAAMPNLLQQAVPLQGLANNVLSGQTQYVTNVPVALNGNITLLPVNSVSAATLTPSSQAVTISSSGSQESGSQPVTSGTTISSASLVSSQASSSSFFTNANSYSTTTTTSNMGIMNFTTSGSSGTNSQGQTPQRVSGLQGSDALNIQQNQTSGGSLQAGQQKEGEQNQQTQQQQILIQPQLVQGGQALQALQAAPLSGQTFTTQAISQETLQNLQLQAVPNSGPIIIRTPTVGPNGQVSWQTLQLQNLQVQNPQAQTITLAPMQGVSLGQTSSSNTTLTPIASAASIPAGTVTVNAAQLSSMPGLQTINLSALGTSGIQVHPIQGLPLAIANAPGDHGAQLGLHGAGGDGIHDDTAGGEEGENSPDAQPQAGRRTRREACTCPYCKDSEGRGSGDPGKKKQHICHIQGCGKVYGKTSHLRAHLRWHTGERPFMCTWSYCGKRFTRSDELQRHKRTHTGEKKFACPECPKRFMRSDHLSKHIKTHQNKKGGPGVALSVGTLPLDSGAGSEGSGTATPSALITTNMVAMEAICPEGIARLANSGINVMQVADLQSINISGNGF", "experiment": "ATG_Sp1_CIS: Attagene CIS-FACTORIAL HepG2 Assay for human Specificity Protein 1 (Sp1) (AID 2282961)", "settings": "HepG2 Sp1 cis-reporter transcription, actives raise or lower the signal", "experimental": "ATG_CIS is a cell-based, multiplexed-readout assay that uses HepG2, a human liver cell line, with measurements taken at 24 hours after chemical dosing in a 24-well plate.ATG_Sp1_CIS is one of 52 assay component(s) measured or calculated from the ATG_CIS assay. It is designed to make measurements of mRNA induction, a form of inducible reporter, as detected with fluorescence intensity signals by Reverse transcription polymerase chain reaction (RT-PCR) and Capillary electrophoresis technology.Data from the assay component ATG_Sp1_CIS was analyzed into 1 assay endpoint. This assay endpoint, ATG_Sp1_CIS, was analyzed with bidirectional fitting relative to DMSO as the negative control and baseline of activity. Using a type of inducible reporter, measures of mRNA for gain or loss-of-signal activity can be used to understand the reporter gene at the transcription factor-level as they relate to the gene SP1. Furthermore, this assay endpoint can be referred to as a primary readout, because this assay has produced multiple assay endpoints where this one serves a reporter gene function. To generalize the intended target to other relatable targets, this assay endpoint is annotated to the dna binding intended target family, where the subfamily is zinc finger.\nHuman liver HepG2 cells are transiently transfected with multiple reporter transcription units (MRTUs) in 6-well plates using FuGene 6 reagent (Roche; 3 ml FuGene/1 mg DNA). The MRTU constructs are regulated by a cis-regulating element (promoter). […] A major difference between the CIS and TRANS system is that in CIS activities of endogenous TFs are measured, whereas the TRANS assay evaluates changes in activities of exogenous, chimeric NR-Gal4 proteins. […] At the end of 24 hour incubation, total RNA was isolated using TriZol reagent (Invitrogen). The isolated RNA is then reverse-transcribed using oligo(dT) primer and Mo-MLV reverse transcriptase (Invitrogen) with DNAse I (Ambion) treatment for 30 min. The one-tenth of the produced cDNA was amplified by PCR using Taq DNA polymerase (Invitrogen) and two reporter sequence-specific primers. The PCR products were fluorescently labeled by primer extension with 6-arboxyfluorescein (6-FAM) 5'-labeled reporter sequence-specific primer (2 min at 95 C, 20 s at 68 C and 10 min at 72 C) and these products were digested with 5U of HpaI (New England Biolabs) for 2h at 37 C. The fragments were purified using Qiaquick PCR columns (Qiagen), analyzed on an ABI 3130xL genetic analyzer (Applied Biosystems) with peak positions identified by using a set of X-rhodamine (ROX)-labeled MapMarker1000 molecular weight standards (BioVentures). The raw capillary electrophoresis data was processed using Attagraph software (Attagene)."}
{"smiles": "CCCCSP(=O)(SCCCC)SCCCC", "AC50": "50 µM (active)"}
{"smiles": "CCc1cccc(C)c1N(C(=O)CCl)C(C)COC", "note": "(stereo not given)", "outcome": "inactive"}
{"smiles": "COc1cc(OC)nc(Sc2cccc(Cl)c2C(=O)O)n1", "outcome": "inactive"}
{"smiles": "CN1COCN(Cc2cnc(Cl)s2)C1=N[N+](=O)[O-]", "outcome": "inactive"}
{"smiles": "CCOP(=S)(Oc1cnc(C(C)(C)C)nc1)OC(C)C", "note": "(stereo not given)", "AC50": "28.1 µM (active)"}
{"smiles": "CCOP(=O)(SC(C)CC)N1CCSC1=O", "note": "(stereo not given)", "outcome": "inactive"}
{"smiles": "CCOP(=S)(OCC)Oc1ccc([N+](=O)[O-])cc1", "outcome": "inactive"}
{"smiles": "CCCOCC(=Nc1ccc(Cl)cc1C(F)(F)F)n1ccnc1", "outcome": "inactive"}
{"smiles": "CCOP(=S)(OCC)OC(Cl)C(Cl)(Cl)Cl", "note": "(stereo not given)", "outcome": "inactive"}
{"smiles": "CC1(C(=O)Nc2ccc(O)c(Cl)c2Cl)CCCCC1", "outcome": "inactive"}
{"smiles": "CC(=NC#N)N(C)Cc1ccc(Cl)nc1", "outcome": "inactive"}
{"smiles": "CCC(=O)Nc1ccc(Cl)c(Cl)c1", "outcome": "inactive"}
{"smiles": "CNC(=O)Oc1cccc2c1OC(C)(C)O2", "AC50": "50 µM (active)"}
{"smiles": "Cc1ccn2nc(S(=O)(=O)Nc3c(F)cccc3F)nc2n1", "outcome": "inactive"}
{"smiles": "Nc1nc(N)nc(NC2CC2)n1", "outcome": "inactive"}
{"smiles": "CSc1nnc(C(C)(C)C)c(=O)n1N", "outcome": "inactive"}
{"smiles": "CCOP(=O)(NC(C)C)Oc1ccc(SC)c(C)c1", "note": "(stereo not given)", "outcome": "inactive"}
{"smiles": "CCOP(=O)(OCC)Oc1cc(C)nc(C(C)C)n1", "outcome": "inactive"}
{"smiles": "O=C(O)c1cc(Oc2ccc(C(F)(F)F)cc2Cl)ccc1[N+](=O)[O-]", "outcome": "inactive"}
{"smiles": "CC1=NNC(=O)N(/N=C/c2cccnc2)C1", "outcome": "inactive"}
{"smiles": "Cc1nn(-c2cc(NS(C)(=O)=O)c(Cl)cc2Cl)c(=O)n1C(F)F", "outcome": "inactive"}
{"smiles": "CC[C@H](C)[C@H]1O[C@]2(C=C[C@@H]1C)C[C@@H]1C[C@@H](C/C=C(\\C)[C@@H](O[C@H]3C[C@H](OC)[C@@H](O[C@H]4C[C@H](OC)[C@@H](NC)[C@H](C)O4)[C@H](C)O3)[C@@H](C)/C=C/C=C3\\CO[C@@H]4[C@H](O)C(C)=C[C@@H](C(=O)O1)[C@]34O)O2", "outcome": "inactive"}
{"smiles": "COc1ccc(C(=CC(=O)N2CCOCC2)c2ccc(Cl)cc2)cc1OC", "outcome": "inactive"}
{"smiles": "O=c1ccc(=O)[nH][nH]1", "outcome": "inactive"}
{"smiles": "CCc1cnc(C2=NC(C)(C(C)C)C(=O)N2)c(C(=O)O)c1", "note": "(stereo not given)", "outcome": "inactive"}
{"smiles": "COc1cccc(C(=O)NN(C(=O)c2cc(C)cc(C)c2)C(C)(C)C)c1C", "outcome": "inactive"}
{"smiles": "CN(C)[C@@H]1C(=O)C(C(N)=O)=C(O)[C@@]2(O)C(=O)C3=C(O)c4c(O)cccc4[C@@](C)(O)[C@H]3[C@H](O)[C@@H]12", "outcome": "inactive"}
{"smiles": "CC(C1CC1)C(O)(Cn1cncn1)c1ccc(Cl)cc1", "note": "(stereo not given)", "outcome": "inactive"}
{"smiles": "CNC(=O)ON=C(C)SC", "outcome": "inactive"}
{"smiles": "C[Si](Cn1cncn1)(c1ccc(F)cc1)c1ccc(F)cc1", "outcome": "inactive"}
{"smiles": "FC(F)C(F)(F)OCC(Cn1cncn1)c1ccc(Cl)cc1Cl", "note": "(stereo not given)", "outcome": "inactive"}
{"smiles": "CCOC(=O)COc1cc(-c2nn(C)c(OC(F)F)c2Cl)c(F)cc1Cl", "outcome": "inactive"}
{"smiles": "CC(C)N(C(=O)SCC(Cl)=C(Cl)Cl)C(C)C", "outcome": "inactive"}
{"smiles": "O=[N+]([O-])c1cc(C(F)(F)F)c(Cl)c([N+](=O)[O-])c1Nc1ncc(C(F)(F)F)cc1Cl", "outcome": "inactive"}
{"smiles": "CN(C)C(=O)Nc1cccc(C(F)(F)F)c1", "outcome": "inactive"}
{"smiles": "COP(=O)(OC)SCn1c(=O)oc2cc(Cl)cnc21", "outcome": "inactive"}
{"smiles": "CCC(CC)Nc1c([N+](=O)[O-])cc(C)c(C)c1[N+](=O)[O-]", "outcome": "inactive"}
{"smiles": "CCOP(=S)(OCC)Oc1ccc2c(C)c(Cl)c(=O)oc2c1", "outcome": "inactive"}
{"smiles": "CCNc1nc(Cl)nc(NC(C)(C)C#N)n1", "outcome": "inactive"}
{"smiles": "N#CSCSC#N", "outcome": "inactive"}
